Compound activity (PubChem)
The entries come from a sample that favours hits as a whole.
Tb PYK inh = inhibitors of Trypanosoma brucei pyruvate kinase; actives 0.12% (n = 410,000); AID 624173; Potency, µM (top dose mostly 76.8 µM), actives largely listed as inhibitors; TbPYK enzyme, Kinase-Glo Plus ATP luminescence, 45 min; further: nearly all actives have a fitted effect of over 50% in size
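Assay buffer: 50 mM TEA pH 7.2, 100 mM KCl, 10 mM MgCl2, 0.05% BSA, 0.01% Tween-20. Pyruvate kinase from T. brucei plus substrate met compound, then ADP (130 uM final). Luminescence was read post 45 min RT.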
LmPK inh = LmPK (Leishmania mexicana) enzyme inhibition; Potency, µM (titrated, usually from 57.5 µM), hits mostly inhibitors; Q27686; actives 0.37% (n = 290,000); purified LmPK, Kinase-Glo ATP luminescence, 1 h
Target sequence (Q27686 whole entry, looked up): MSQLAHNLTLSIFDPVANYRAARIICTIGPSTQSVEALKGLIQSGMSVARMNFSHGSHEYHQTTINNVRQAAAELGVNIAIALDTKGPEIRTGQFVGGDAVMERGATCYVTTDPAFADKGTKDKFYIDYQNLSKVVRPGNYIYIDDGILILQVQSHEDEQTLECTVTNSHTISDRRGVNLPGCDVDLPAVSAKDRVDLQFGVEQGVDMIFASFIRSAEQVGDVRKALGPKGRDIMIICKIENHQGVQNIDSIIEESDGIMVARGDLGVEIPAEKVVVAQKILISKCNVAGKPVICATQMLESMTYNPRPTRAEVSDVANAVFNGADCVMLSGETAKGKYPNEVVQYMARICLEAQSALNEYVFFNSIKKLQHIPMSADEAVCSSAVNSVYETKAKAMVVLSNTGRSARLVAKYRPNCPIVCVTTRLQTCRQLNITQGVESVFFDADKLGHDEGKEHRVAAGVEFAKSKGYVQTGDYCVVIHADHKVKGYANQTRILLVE
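qHTS format; LmPK 0.1 nM; substrates PEP 0.5 mM and ADP 0.1 mM. One-hour room-temperature incubation, then coupled luciferase luminescence; 0.5 nM enzyme wells mark activation.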
Sm TGR inh = blocks Schistosoma mansoni thioredoxin glutathione reductase; purified TGR, DTNB reduction, TNB absorbance 405 nm; Potency, µM (highest dose often 114 µM), actives largely listed as inhibitors; actives 3% (n = 360,000); AID 485364; further: nearly all actives have a fitted effect of over 60% in size
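First, TGR (20 nM dispensed) and NADPH were mixed with compound. Second, a 15 min room-temperature incubation followed. Third, further NADPH and then DTNB were added to start the reaction. Finally, TNB absorbance was monitored kinetically.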
Shiga toxin inh = inhibitors of Shiga toxin in Vero cells. inhibition, % at 38.7 µM. actives 9.2% (n = 290,000). Vero cells, Shiga toxin protein synthesis inhibition reporter; in the data active means inhibition mostly above about 28%, no sharp cut-off; inactive means mostly below about 43%
Giardia FBPA inh = Giardia lamblia aldolase inhibition; AID 2451; purified Giardia FBPA; actives 0.71% (n = 290,000); A8B2U2; Potency, µM (highest dose often 59.6 µM), hits mostly inhibitors; further: nearly all actives have a fitted effect of over 55% in size
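Giardia FBPA (40 nM reagent) was preincubated 10 min at RT with compound (up to 57.5 uM final), then substrate plus GAPDH/TPI/NAD/arsenate coupling system with diaphorase/resazurin was added; resorufin fluorescence (525/598 nm) was read after 20 min.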
Cycloheximide cs = counter-screen hit for Shiga toxin inhibitors, cycloheximide. actives 12% (n = 300,000). cell reporter, cycloheximide protein synthesis inhibition counterscreen. max response, %; in the data active means max response mostly above about 13%, no sharp cut-off; inactive means mostly below about 14%; further: read at 38.3 µM for the half of the compounds with a filed dose
Numbers stand for hits; - = inactive; ? = inconclusive; . = not tested or not shown; [ ] = remark or other dose. Unless noted, the call rests on the fitted dose curve; in most records, active means well fitted curve in the direction sought with a large enough effect; inconclusive means small, poorly fitted or top-dose-only effect, or another doubt; inactive means no such curve, though single readings can be large; an effect the other way counts as inactive or inconclusive.

SMILES	Tb PYK inh	LmPK inh	Sm TGR inh	Shiga toxin inh	Giardia FBPA inh	Cycloheximide cs
CCc1ccccc1NC(=O)N1CCc2ccccc21	-	-	-	53	-	16
CCc1nnc(NC(=O)c2cc(C)oc2C)s1	-	-	?	-	.	-
CN1CCN(c2ccc3nccnc3c2)CC1	-	-	-	-	-	-
CC1CN=C(N(C(=O)Nc2ccccc2)C(C)C)S1 (stereo not given)	-	-	-	-	-	-
Cc1ccc2cc3cc(C(=O)N4CCN(C(=O)c5ccco5)CC4)sc3nc2c1	-	-	44.7µM	-	-	18.9
CCN(CC)c1ccc(NC(=O)Cn2c3ncccc3c(=O)n2-c2ccccc2)c(C)c1	-	.	-	.	.	.
N#CC1=C(N)N2C(=C(C#N)C13CCCC3)Nc1ccccc12	-	-	-	50.5	-	8.8
Cc1cc(C(=O)CN2C(=O)c3ccccc3S2(=O)=O)c(C)n1-c1ccccc1	-	-	-	-	-	-
OCCN(CC#CC(O)(c1ccccc1)c1ccccc1)CCO	-	-	40µM	-	-	-
Cc1ccc(NC(=O)CN2C(=O)COc3ccc(S(=O)(=O)N4CCCCC4)cc32)cc1N(C)C	-	.	-	.	.	.
COc1cc(OC)cc(C(=O)N[C@H](C(=O)OCC(=O)NC(=O)c2cccn2C)C(C)C)c1	-	-	-	-	-	-
Cc1[nH]n(-c2ccccc2)c(=O)c1C=NCc1ccco1	.	-	.	98	-	41
COc1ccc(CCNC(=O)CCc2c(C)c3cc4c(C)coc4cc3oc2=O)cc1	-	.	-	.	.	.
CCn1c2ccccc2c2c3ncc4cccn4c3ccc21	-	-	28µM	-	-	16
C[C@@H]1CN(Cc2nc(-c3ccc(Cl)cc3)no2)C[C@H](C)O1	-	-	-	-	-	-
O=C(Nc1ccccc1)c1ccc(S(=O)(=O)N2CCCCC2)cc1	-	-	-	19.1	-	10.6
CCCCn1nnc(NC(=O)c2ccc(-c3ccccc3[N+](=O)[O-])o2)n1	-	-	-	49	-	27
Cc1cc(C)n(C(=O)c2cc([N+](=O)[O-])cc([N+](=O)[O-])c2)n1	-	-	-	-	-	-
CCCOc1ccccc1N1C(=O)CC(N2CCOCC2)C1=O (stereo not given)	-	-	?	-	-	-
COc1ccccc1NS(=O)(=O)c1ccc(Br)s1	-	-	-	-	-	-
CCn1c(COc2ccc(C)cc2)nc2ccccc21	-	-	-	79	-	44
CCOc1ccc(C(C)=O)cc1CSc1nnc(-c2cccs2)n1CC1CCCO1 (stereo not given)	-	-	20µM	-	-	-
CC(C)(C)C(=O)O/N=C(\N)c1ccc([N+](=O)[O-])s1	-	-	-	-	-	24.3
Fc1ccc(-c2nc(-c3cnccn3)no2)c(Cl)c1	-	?	-	83	-	40
COc1cc(/C=C/c2sc3ccccc3[n+]2CCCS(=O)(=O)[O-])ccc1O	?	16µM	?	-	?	-
SMILES	Tb PYK inh	LmPK inh	Sm TGR inh	Shiga toxin inh	Giardia FBPA inh	Cycloheximide cs
c1cc2c(cc1-n1cnnn1)OCO2	-	-	-	-	-	-
COc1ccc2cc(-c3[nH]ncc3CN3C[C@@H]4CCC[C@H]3C4)ccc2c1	-	-	-	-	-	32
Cc1c(O)c(O)cc2c1CC=C1[C@]3(C)CC[C@]4(C)CC[C@@](C)(C(=O)O)CC4[C@]3(C)CC[C@]12C (stereo not given in full)	.	.	.	.	-	.
COC(=O)c1ccc(NC(=O)Nc2cccc(F)c2)cc1	-	-	-	86	-	54
Cc1cc(C(=O)Nc2cccc3ccccc23)c(C)o1	-	-	-	-	-	25
COc1ccc2nc(N3CCCC(C(=O)NCCCN4C(C)CCCC4C)C3)sc2c1 (stereo not given)	-	-	-	-	-	20
Nc1c(C(=O)N2CCOCC2)sc2nc3c(cc12)CCC3	-	16µM	-	68	-	26
COc1ccccc1CCNC(=O)CN1C(=O)c2ccccc2S1(=O)=O	-	.	-	.	.	.
Nc1nc(N2CCN(C(=O)c3ccco3)CC2)nc2ccc(Br)cc12	-	-	44.7µM	50.1	-	25.4
Cc1cc2nc(-c3cccnc3SCC(=O)NC(C)C)[nH]c2cc1C	-	?	-	65.7	-	79.5
CCOc1cc(N2CCOCC2)c(OCC)cc1NS(=O)(=O)c1ccc2c(c1)CC(=O)N2	-	.	.	.	.	.
Cc1cc(C(=O)OCC(=O)Nc2nc(-c3ccccc3)cs2)c(C)o1	-	-	-[11.4 µM]	-	-	-
